Measured values from the supplement of paper PMC3545927.
The list shows a part of the results. How many sequences the whole screen found active is unknown.

Molecular target: furin, P09958
Experiment: furin cleavage Z-score vs untreated control; higher = more cleavage, active = 3.5 or more, inactive = 1 or less, 8 variable residues between constant flanks
Method in brief: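 Read counts from sequencing released DNA gave abundance for each bead-bound 8-mer peptide–cDNA fusion cut by purified furin over 7.5, 15 or 30 min. The cleavage Z-score compares log counts with furin-free reactions after lowess adjustment and median absolute deviation scaling.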
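Also: purified furin at 1:10 enzyme:substrate in 50 mM HEPES pH 7.5.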

furin, P09958, sequence (P09958 whole entry): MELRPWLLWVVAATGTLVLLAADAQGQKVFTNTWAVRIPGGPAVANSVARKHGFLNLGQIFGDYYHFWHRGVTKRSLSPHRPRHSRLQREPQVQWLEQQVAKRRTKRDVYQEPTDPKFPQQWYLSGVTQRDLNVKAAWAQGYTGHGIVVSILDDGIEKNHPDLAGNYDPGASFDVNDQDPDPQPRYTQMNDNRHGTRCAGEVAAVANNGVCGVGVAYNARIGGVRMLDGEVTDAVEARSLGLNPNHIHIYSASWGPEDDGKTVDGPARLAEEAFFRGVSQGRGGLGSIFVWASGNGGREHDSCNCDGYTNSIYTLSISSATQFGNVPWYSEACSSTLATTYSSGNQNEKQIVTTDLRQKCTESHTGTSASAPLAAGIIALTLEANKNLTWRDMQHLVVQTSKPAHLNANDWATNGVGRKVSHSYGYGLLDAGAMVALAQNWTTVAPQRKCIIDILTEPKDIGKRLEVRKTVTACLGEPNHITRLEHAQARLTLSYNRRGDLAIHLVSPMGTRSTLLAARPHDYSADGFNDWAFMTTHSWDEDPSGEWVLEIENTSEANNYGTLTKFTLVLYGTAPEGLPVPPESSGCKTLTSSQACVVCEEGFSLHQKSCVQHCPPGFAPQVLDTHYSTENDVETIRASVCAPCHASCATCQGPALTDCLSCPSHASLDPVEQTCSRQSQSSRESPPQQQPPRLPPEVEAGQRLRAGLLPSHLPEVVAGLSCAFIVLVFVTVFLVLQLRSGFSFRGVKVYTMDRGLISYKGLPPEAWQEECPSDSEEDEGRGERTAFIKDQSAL

| Sequence | furin cleavage Z-score (7.5 min) | furin cleavage Z-score (15 min) | furin cleavage Z-score (30 min) |
| --- | --- | --- | --- |
| CAGAPTYSWGAGNASASA [HC422] | -0.832 (inactive) | -0.574 (inactive) | -0.69 (inactive) |
| CAWTPCSAHLAGNASASA [HC2468] | -0.238 (inactive) | 0.336 (inactive) | -1.23 (inactive) |
| CAMEECSSHLAGNASASA [HC1737] | -0.244 (inactive) | 0.0684 (inactive) | 0.567 (inactive) |
| CASTCCSAHLAGNASASA [HC2520] | -0.141 (inactive) | 0.556 (inactive) | -0.184 (inactive) |
| CARRRREYWQAGNASASA [FS-2077] | 1.57 | 2.17 | 5.41 (active) |
| CARRRRNVHDAGNASASA [FS-2375] | 4.94 (active) | 5.47 (active) | 4.66 (active) |
| CARACRLVHDAGNASASA [FS-2127] | -0.975 (inactive) | -0.538 (inactive) | -0.874 (inactive) |
| CARRRRFSRTAGNASASA [FS-1482] | 12.1 (active) | 11.9 (active) | 9.62 (active) |
| CARRRREAPKAGNASASA [FS-2452] | 10.9 (active) | 12.3 (active) | 8.72 (active) |
| CARRRRLLQQAGNASASA [FS-3167] | -0.397 (inactive) | -0.514 (inactive) | -0.168 (inactive) |
| CAVYEAADAIAGNASASA [HC267] | -0.0143 (inactive) | -0.395 (inactive) | -0.118 (inactive) |
| CATPMGFSYDAGNASASA [HC1477] | -1.01 (inactive) | -0.454 (inactive) | -1.57 (inactive) |
| CARRRRFERAAGNASASA [FS-1566] | 10.7 (active) | 10.7 (active) | 8.07 (active) |
| CARRRREGGAAGNASASA [FS-2373] | -0.0204 (inactive) | 0.649 (inactive) | 0.0983 (inactive) |
| CAHPLRPAREAGNASASA [FS-1210] | 5.83 (active) | 7.36 (active) | 6.09 (active) |
| CASSVRPAREAGNASASA [FS-197] | 5.98 (active) | 7.51 (active) | 5.17 (active) |
| CAVVCCSASYAGNASASA [HC2043] | 0.0516 (inactive) | 0.0797 (inactive) | 0.0526 (inactive) |
| CAMSARRARDAGNASASA [FS-463] | 9.65 (active) | 10.9 (active) | 7.88 (active) |
| CAGLRRQKRDAGNASASA [FS-1000] | 12.6 (active) | 12.8 (active) | 9.7 (active) |
| CANPARDDRSAGNASASA [FS-946] | 1.25 | 0.0847 (inactive) | -1.86 (inactive) |
| CALEKRQKRDAGNASASA [FS-1639] | 14.8 (active) | 13.5 (active) | 11.4 (active) |
| CALEKRSVGCAGNASASA [FS-2391] | -0.325 (inactive) | -2.06 (inactive) | -0.0695 (inactive) |
| CAGLRDLAVAAGNASASA [HC642] | 1.12 | -0.299 (inactive) | -1.6 (inactive) |
| CAELGRPARDAGNASASA [FS-926] | 0.0348 (inactive) | -0.0349 (inactive) | -0.833 (inactive) |
